102 molecules from PubChem BioAssay AID602410 (Johns Hopkins Ion Channel Center, 2012) can be followed below.

Hit rate of the full screen: of about 340,000 compounds, about 2,800 (0.82%) were called active.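 Rule for the calls: active = B-score under library mean minus 4 SD, starting fluorescence ratio at most library mean plus 5 SD; inactive = the rest.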 Only a selection was taken, and actives are over-represented in it overall.

The target of this assay is Potassium channel subfamily K member 3 (Homo sapiens) (UniProt O14649). Kind of assay: blockers of TASK1 two-pore potassium channel – CHO cells, FluxOR thallium flux, B-score, primary screen (AID 602410).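 For B-score: more negative B-score means stronger inhibition of thallium flux through KCNK3.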 The settings on record: CHO-KCNK3 thallium flux, FluxOR fluorescence, at 10 µM; hits give low values.
Potassium channel subfamily K member 3 (Homo sapiens), sequence (O14649 whole entry, looked up): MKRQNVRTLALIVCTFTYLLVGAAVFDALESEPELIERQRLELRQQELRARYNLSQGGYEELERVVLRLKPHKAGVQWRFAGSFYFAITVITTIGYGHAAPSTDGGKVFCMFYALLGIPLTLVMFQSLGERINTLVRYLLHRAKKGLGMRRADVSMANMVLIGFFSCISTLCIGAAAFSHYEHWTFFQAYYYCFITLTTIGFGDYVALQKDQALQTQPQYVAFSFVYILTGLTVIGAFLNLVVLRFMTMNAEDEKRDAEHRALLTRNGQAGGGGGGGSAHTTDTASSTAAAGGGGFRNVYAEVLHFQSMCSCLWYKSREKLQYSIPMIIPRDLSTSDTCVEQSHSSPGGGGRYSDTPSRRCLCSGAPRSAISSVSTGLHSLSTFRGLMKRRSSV
Regarding `COC(=O)c1ccc(CN2C(=O)NC(c3ccccc3)(c3ccccc3)C2=O)o1`, the B-score result was “inactive”.
For the molecule `CS(=O)(=O)Nc1ccccc1N=C(c1ccccc1)c1ccccc1`, the B-score result was “inactive”.
For `Cc1ccc2nc(N3C(=O)C(O)=C(C(=O)c4ccco4)C3c3cccc(O)c3)sc2c1` (configuration not stated) the value was “inactive”; for `Cc1cc(OCCCN2CCN(Cc3ccccc3)CC2)ccc1[N+](=O)[O-]`, “inactive”; for `CCOc1ccc(NC(=O)c2ccccc2NS(C)(=O)=O)cc1`, “inactive”.
For `FC(F)(F)c1cccc(NC(=S)Nc2cccc(Cl)c2)c1` the value was -10.9 (active); for `CN(C(=O)CSc1nnc(-c2ccc(C(C)(C)C)cc2)n1C)C1CCS(=O)(=O)C1` (configuration not stated), “inactive”; for `C=CCn1c(SCc2cc(C(=O)OC)c(C)o2)nnc1-c1ccncc1`, “inactive”.
In the case of `COC(=O)CNS(=O)(=O)c1ccc(Cc2ccc(S(=O)(=O)NCC(=O)OC)cc2)cc1`, the B-score entry is “inactive”.
With `O=C(c1cc2ccccc2o1)N1CCN(c2cccc(C(F)(F)F)c2)CC1`, the B-score result is “inactive”.
With `CC(=O)C1=C(C)NC(C)=C(C(C)=O)C1c1cn(-c2ccccc2)nc1-c1cccs1`, the B-score result was “inactive”.
With `COc1ccc(CNC(=O)C2CCC(CNc3c(N4CCOCC4)c(=O)c3=O)CC2)cc1` (configuration not stated) the entry was “inactive”; with `COc1ccccc1OCc1nnc(SCC(N)=O)n1-c1ccccc1`, “inactive”.
For `CC(C)c1cc(C(=O)N/N=C/c2ccoc2)c(O)c(C(C)C)c1` the value was -10.5 (active); for `CCCC(=O)Nc1ccccc1N1CCN(C(=O)c2ccccc2)CC1`, “inactive”.
With `CC(C(=O)NC1CCCC1)N(c1ccc(Oc2ccccc2)cc1)S(C)(=O)=O` (configuration not stated) the entry was “inactive”; with `COc1ccc([N+](=O)[O-])cc1-c1nc2ccccc2nc1-c1ccccc1`, -12 (active).
With `CCOC(=O)CSc1nc2c(sc(=S)n2CCc2ccccc2)c(=O)n1Cc1ccco1`, the B-score is -9.18 (active).
As for `Cc1c(NS(=O)(=O)c2ccc(NC3CCCC3)c([N+](=O)[O-])c2)c(=O)n(-c2ccccc2)n1C`, the B-score result was “inactive”.
For `CC(=O)Nc1ccc(NC(=O)C(C)OC(=O)c2ccccc2C(=O)c2ccc(Cl)c([N+](=O)[O-])c2)cc1` (configuration not stated) the value was “inactive”; for `Cc1ccc(CN(C)Cc2cc(=O)oc3cc(C)c(Cl)cc23)cc1`, “inactive”.
For `NS(=O)(=O)c1ccc(N2C(=O)C3C4CC(C(Br)C4Br)C3C2=O)cc1` (configuration not stated), the B-score result was “inactive”.
For `CNS(=O)(=O)c1cccc(C(=O)NCC2CCCCC2)c1` the value was “inactive”.
As for `COc1ccc(F)cc1C(=O)C1CCCN(C(=O)CCc2ccccn2)C1` (configuration not stated), the B-score result is “inactive”.
With `O=C(Nc1ccccc1N1CCCC1)c1ccc(F)c(S(=O)(=O)N2CCOCC2)c1` the entry was “inactive”; with `Cc1cccc(N=C2NC(=O)CS2)c1C`, “inactive”.
For `CCOc1ccc(S(=O)(=O)N2CCC(C(=O)OCc3ccc(OC)cc3)CC2)cc1`, the B-score result was “inactive”.
For `CN(C)S(=O)(=O)c1ccc(NC(=O)COC(=O)Cn2[nH]c(=O)c3ccccc3c2=O)cc1` the value was “inactive”.
For `COc1ccc(Cl)cc1NC(=O)NCC1CCN(Cc2ccccc2F)CC1` the value was “inactive”; for `CCOc1ccc(CN(Cc2ccco2)C(c2cccs2)c2nnnn2C(C)(C)C)cc1` (configuration not stated), -10.5 (active); for `CC1CC(C)CN(C(=O)CSc2ccsc2[N+](=O)[O-])C1` (configuration not stated), “inactive”.
With `Cc1cccc2cc3c(N)c(C(=O)N4CCCc5ccccc54)sc3nc12` the entry was “inactive”; with `CCOc1ccc(CCNC(=O)COC(=O)c2ccc(F)c(S(=O)(=O)N3CCOCC3)c2)cc1OCC`, “inactive”.
Turning to `CCOc1ccc(S(=O)(=O)N(CC(=O)NCC(F)(F)F)Cc2ccco2)cc1`, the B-score result was “inactive”.
For `CCC1CCCCN1C(=S)NC(=O)c1ccco1` (configuration not stated) the value was “inactive”.
Turning to `CCN(CC(=O)Nc1ccc2c(c1)OCCO2)Cc1cc(=O)oc2cc(C)c(C)cc12`, the B-score is -8.72 (active).
`Cc1nc2nc[nH]n2c(=O)c1NC(=O)c1cccc(OCC(C)C)c1`: the B-score entry is “inactive”.
With `CC(C(=O)c1ccc(-c2ccccc2)cc1)[n+]1cccc(Br)c1` (configuration not stated) the entry was “inactive”.
For `O=C(OCCOCn1cc(Br)c(=O)[nH]c1=O)c1ccccc1` the value was “inactive”; for `CC(C)(C)OC(=O)Nc1ccc([C@@H](NC(=O)OC(C)(C)C)C(=O)OC(C)(C)C)cc1`, “inactive”.
With `Cc1ccc(O)c(CCc2ccccc2)n1` the entry was “inactive”; with `CCC1CCCCN1C(=O)Nc1cccc(NC(=O)N2CCCCC2CC)c1` (configuration not stated), -10.6 (active).
As for `Cn1ccnc1-c1nnn(-c2ccc(F)cc2)n1`, the B-score entry was “inactive”.
Turning to `Cc1ccc(S(=O)(=O)NNC(=S)NC(C)(C)C)cc1`, the B-score result is “inactive”.
Turning to `Cc1noc(C)c1S(=O)(=O)N(CC(=O)Nc1ccc2c(c1)OCCO2)c1ccc(C(C)C)cc1`, the B-score result is “inactive”.
For `Cc1cccc(NC(=O)CN2CCCN(S(=O)(=O)c3ccc(Br)s3)CC2)c1` the value was -11.4 (active).
On to `COc1ccc(Cl)cc1NC(=O)NC(C)C(C)(C)C` (configuration not stated), for which the B-score entry was “inactive”.
Consider `CC(C)c1ccc(OCC(O)Cn2cnc3ccccc32)cc1` (configuration not stated), for which the B-score entry was “inactive”.
For `CCOc1ccc(-c2nc(N)ncc2-c2ccccc2OC)c(O)c1` the value was “inactive”; for `O=C(NCCc1ccccc1)c1cccc(NC(=O)c2ccccc2)c1`, “inactive”; for `Cc1cc(C=O)c(C)n1-c1ccc(NC2CCCCC2)c([N+](=O)[O-])c1`, -13.4 (active).
Consider `O=C1c2ccccc2C(Nc2ccc3c(c2)OCCO3)N1Cc1ccco1` (configuration not stated), for which the B-score result was “inactive”.
Take `CC(C)N(Cc1ccccc1)C(=O)COC(=O)c1cnccn1`: the B-score result is “inactive”.
For `O=C(NC1=CC(=O)c2ccccc2C1=O)c1ccccc1`, the B-score entry was “inactive”.
As to `CN(CCC(=O)Nc1cc(S(=O)(=O)N(C)C)ccc1Cl)CC(=O)Nc1ccc(F)cc1`, the B-score is -16.6 (active).
With `Cc1ccc(NC(=O)COc2ccc(/C=N\NC(=O)c3cccnc3)cc2)cc1C`, the B-score result was “inactive”.
For `COc1cccc(COC(=O)C2CCN(S(=O)(=O)c3ccc(Cl)cc3)CC2)c1OC` the value was “inactive”; for `Cc1cc(OCCCCOc2ccc(C#N)cc2)ccc1[N+](=O)[O-]`, -9.68 (active).
Regarding `COc1ccc(N(CC(=O)Nc2cc(OC)ccc2OC)S(=O)(=O)c2c(C)noc2C)cc1`, the B-score result is “inactive”.
Consider `N/C(=N\OC(=O)Cc1ccc([N+](=O)[O-])cc1)c1ccccn1`, for which the B-score result is “inactive”.
With `C[C@H](O)[C@@H]1C(=O)N2CCc3ccc(N4CCOCC4)cc3[C@@H]2C[C@@H]1N(C)C(=O)C(C)(C)C` the entry was “inactive”; with `FC(F)(F)c1cc(-c2ccco2)nc(NCc2ccc(Cl)cc2)n1`, -8.85 (active); with `O=C(NC1CC1)C1CCCN(C(=O)NC2CCCCC2)C1` (configuration not stated), “inactive”.
For `COCCNC(=O)Cn1cc(C(=O)c2cccs2)c2ccccc21`, the B-score entry is “inactive”.
With `CC(CC(=O)O)CC(=O)NNC(=O)c1cccc(Br)c1` (configuration not stated), the B-score result is “inactive”.
With `COc1cc(NC(=O)c2ccccc2NS(=O)(=O)c2ccc(Cl)s2)cc(OC)c1` the figure was -9.84 (active); with `CC(=O)c1cccc(NC(=O)CN2C(=O)c3cccnc3Oc3ccc(Cl)cc32)c1`, “inactive”; with `C[n+]1ccccc1C1CCCC/C1=N\Nc1ccc([N+](=O)[O-])cc1[N+](=O)[O-]` (configuration not stated), “inactive”.
For `C=CCSc1nsc(NC(=O)Nc2cccc(C(C)=O)c2)n1` the value was -9.78 (active); for `COc1ccc(N2CCN(C3CCCCC3NS(=O)(=O)c3ccccc3)CC2)cc1` (configuration not stated), “inactive”.
As to `Cc1nc(CNS(=O)(=O)c2cc([N+](=O)[O-])ccc2C)cs1`, the B-score result is “inactive”.
With `O=C(Cn1nc(CNc2ccc(Cl)cc2)[n+]2c1CCCCC2)c1ccc(Cl)cc1` the entry was “inactive”; with `O=C1CCCN2N=C(SCC(=O)Nc3ccc(Br)cc3)SC2=N1`, “inactive”; with `COc1ccccc1N1CCN(/N=C/c2ccc(O)cc2O)CC1`, “inactive”.
With `Cc1cccc(N(Cc2ccccc2)C(=O)c2cc(S(=O)(=O)N3CCOCC3)ccc2F)c1`, the B-score entry was “inactive”.
For `O=C(/C=C/NNC(=O)c1cccc(Br)c1)c1ccccc1` the value was -9.94 (active).
For `Cc1cccc(NC(=O)c2ccc(S(=O)(=O)N(C)c3ccccc3)cc2)n1` the value was “inactive”.
Consider `CCOc1ccccc1Oc1cn[nH]c1-c1ccc(OC)cc1O`, for which the B-score was -8.87 (active).
For `COc1ccc(CNc2ncnc3ccccc23)cc1` the value was “inactive”; for `Cc1ccc(S(=O)(=O)N2C[C@@H]3CCCC[C@@H]3[C@@H](C)[C@H]2c2cn(Cc3ccccc3)c3ccc(F)cc23)cc1`, “inactive”; for `CCN(CC(=O)NCc1ccc(Cl)cc1)C(=O)CSc1ccccc1`, “inactive”.
With `CC(C)N(Cc1nc(-c2ccc3c(c2)OCO3)no1)CC1CCC(=O)N1` (configuration not stated) the entry was “inactive”; with `COC(=O)c1c(NC(=O)c2ccccc2F)sc2c1C(C(=O)OC)CC2` (configuration not stated), “inactive”.
With `O=C(COC(=O)/C=C/c1ccc(S(=O)(=O)N2CCCCCC2)cc1)NCc1ccccc1Cl` the entry was “inactive”; with `Cc1cccc(C(=O)Nc2ccccc2N2CCN(c3ccc(F)cc3)CC2)c1`, -12.2 (active).
Regarding `CCCCn1c(N)c(N(CCOC)C(=O)c2cccc(S(=O)(=O)N(C)c3ccccc3)c2)c(=O)[nH]c1=O`, the B-score result was “inactive”.
For `CN(Cc1ccccc1)C(=O)c1ccc(COc2ccccc2)cc1` the value was “inactive”; for `CCCCc1ccc(NC(=O)NCc2cccnc2)cc1`, “inactive”; for `Cc1cccc(N(C(=O)Cn2nnc(-c3ccc(C)o3)n2)C(C(=O)NC2CCCC2)c2ccncc2)c1` (configuration not stated), “inactive”.
For the molecule `O=C(NCc1ccco1)C(=O)c1cn(CC(=O)N2CCCCCC2)c2ccccc12`, the B-score result is “inactive”.
In the case of `Cc1cc(C)c(C#N)c(SCc2ccc3c(c2)OCO3)n1`, the B-score was -11.2 (active).
With `Cc1cc(=O)oc2c(C)c(OC(C)C(=O)NC3CCN(Cc4ccccc4)CC3)ccc12` (configuration not stated) the entry was “inactive”.
Turning to `CCc1ccc(C(CNc2nc(C(F)(F)F)nc3ccccc23)N(C)C)cc1` (configuration not stated), the B-score result was “inactive”.
With `CCOC(=O)N1CCN(Cc2nc3cc(NC(=O)CC)ccc3n2CC)CC1` the entry was “inactive”.
With `Cc1cc(OC(=O)c2c(Cl)cccc2Cl)nc(C)n1` the entry was “inactive”; with `O=C(Nc1ccccc1N1CCOCC1)c1ccncc1`, “inactive”.
For `Cc1c(NC(=O)CCC2CCCCC2)cc(C(=O)N2CCOCC2)cc1[N+](=O)[O-]` the value was “inactive”; for `N#Cc1nc(Cc2cccc3ccccc23)oc1NCc1ccc2c(c1)OCO2`, -13.5 (active).
With `COc1cccc(-c2nn(C)c3sc(C(=O)N4CCN(c5ccccc5)CC4)cc23)c1`, the B-score entry is “inactive”.
Consider `O=C(NCc1cn2ccsc2n1)Nc1cccc(Cl)c1`, for which the B-score result was “inactive”.
Regarding `COc1ccc2c3c(c(=O)oc2c1OCC(=O)C(C)(C)C)CCCC3`, the B-score result was “inactive”.
For `Cc1nc(N2CCOCC2)c2c(C)c(C(=O)Nc3ccc(C(F)(F)F)cc3)sc2n1` the value was -8.85 (active).
